Screening data deposited in PubChem by several laboratories.
Mdm2 MdmX PPI: inhibitors of human Mdm2/MdmX interaction | 330,000 compounds, 3% hits | AID 485346 | O15151+Q00987 | inhibition, % at 8 µM | SaOS-2 split-luciferase Mdm2/MdmX complementation, luminescence;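 active = inhibition of at least 50% at 8 µM in the primary screen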
Target sequence (O15151 whole entry, looked up): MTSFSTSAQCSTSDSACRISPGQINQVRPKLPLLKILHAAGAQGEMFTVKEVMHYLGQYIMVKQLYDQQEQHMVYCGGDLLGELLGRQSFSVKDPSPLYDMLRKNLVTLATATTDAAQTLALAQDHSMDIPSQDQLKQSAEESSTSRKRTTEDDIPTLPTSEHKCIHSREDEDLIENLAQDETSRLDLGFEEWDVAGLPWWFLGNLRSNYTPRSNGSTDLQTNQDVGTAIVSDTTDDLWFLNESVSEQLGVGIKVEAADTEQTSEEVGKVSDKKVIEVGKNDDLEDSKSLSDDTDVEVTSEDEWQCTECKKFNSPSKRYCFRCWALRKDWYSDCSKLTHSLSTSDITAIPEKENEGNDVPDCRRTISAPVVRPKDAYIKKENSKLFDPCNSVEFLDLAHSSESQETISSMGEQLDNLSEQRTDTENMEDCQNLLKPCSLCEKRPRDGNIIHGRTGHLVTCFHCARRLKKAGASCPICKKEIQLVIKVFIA
Target sequence (Q00987 whole entry, looked up): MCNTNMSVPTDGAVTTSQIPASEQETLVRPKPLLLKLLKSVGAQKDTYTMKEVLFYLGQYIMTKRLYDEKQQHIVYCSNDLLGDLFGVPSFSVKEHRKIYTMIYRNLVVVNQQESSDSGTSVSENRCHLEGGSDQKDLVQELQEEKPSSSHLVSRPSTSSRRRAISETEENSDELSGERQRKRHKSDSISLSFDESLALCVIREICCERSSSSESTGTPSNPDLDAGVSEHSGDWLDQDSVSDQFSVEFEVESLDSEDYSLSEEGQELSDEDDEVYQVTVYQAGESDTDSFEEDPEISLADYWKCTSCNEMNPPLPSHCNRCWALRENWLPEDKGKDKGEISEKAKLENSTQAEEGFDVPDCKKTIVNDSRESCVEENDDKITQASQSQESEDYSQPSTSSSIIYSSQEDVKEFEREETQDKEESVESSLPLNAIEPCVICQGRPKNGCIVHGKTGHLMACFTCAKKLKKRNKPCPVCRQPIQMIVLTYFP
Beta apoptosis: blocks beta cell apoptosis; INS-1E cytokine-induced death, ATP luminescence, 48 h; percent of positive-control rescue, neutral wells zero; protection from apoptosis, % (concentration not given with the values); 300,000 compounds, 0.8% hits; AID 435005;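 active = Every replicate reaches about 75%, or at least half do and their mean reaches it too, limit read from the data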;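 also: 0% = cytokine-treated negative control wells and 100% = positive control rescue; higher means more ATP so stronger rescue from cytokine killing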
Gli-Sufu block: antagonists of Gli-Sufu signaling. Sufu-KO-LIGHT fibroblasts, Gli luciferase reporter luminescence. inhibition, % at 5 µM. 340,000 compounds, 0.74% hits. AID 588413;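 active = inhibition above about 55%, limit read from the data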;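 also: 0% = DMSO-treated cells and 100% = wells with medium but no cells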
697 NFkB inh: lowers PMA/ionomycin-induced NF-kB signal in 697 B cells; 697 B-cell NF-kB luciferase reporter, 16 h; inhibition, % at 4 µM; 330,000 compounds, 0.33% hits; AID 435022; in the data active = inhibition above about 35%
Jurkat NFkB inh: lowers PMA/ionomycin-induced NF-kB signal in Jurkat cells; AID 435003; 330,000 compounds, 0.53% hits; inhibition, % at 4 µM; PMA/ionomycin-induced NF-kB luciferase reporter, luminescence; in the data active = inhibition above about 50%
Mdm2 MdmX conf: human Mdm2/MdmX binding inhibition, confirmed. shares compounds with Mdm2 MdmX PPI. AID 489028. 10,000 compounds, 55% hits. inhibition, % at 8 µM. luminescent assay; in the data active = inhibition above about 40%
FLuc counter: full-length luciferase inhibition in Mdm2/MdmX counter-screen; shares compounds with Mdm2 MdmX PPI; SaOS-2 full-length luciferase counterscreen, luminescence; AID 504607; 6,200 compounds, 77% hits; inhibition, % at 8 µM;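 active = mean inhibition at 8 µM reaching about 37%, which flags the compound as non-specific, limit read from the data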;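 also: p53-null SaOS-2 cells with luciferase driven by a doxycycline-inducible promoter; compound on cells about two nights before reading with doxycycline added after day one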
An asterisk follows results filed as active; · = no result shown. A selection: hits, their analogues and other compounds. The true share with any hit is near 4%.

SMILES	Mdm2 MdmX PPI	Beta apoptosis	Gli-Sufu block	697 NFkB inh	Jurkat NFkB inh	Mdm2 MdmX conf	FLuc counter
CCc1cc(-c2nc(N)ncc2-c2csc(C)n2)c(O)cc1OC	4.6	-9.2	0.2	-17.0	3.8	·	·
O=C(c1cn(Cc2ccccc2)nc1-c1cccnc1)N1CCc2ccccc2C1	-10.4	5.0	4.5	18.0	9.3	·	·
Cc1ccc2c(=O)n3c(nc2c1)C(Cc1ccccc1)NC(=O)c1ccc(Cl)cc1-3 (centres undefined)	10.0	-3.2	·	-4.7	6.2	·	·
N#CC1=C(N)Oc2cc3c(cc2C1c1ccc(Cl)cc1)OCO3 (centres undefined)	61.4*	1.6	-10.7	3.8	16.8	46.5*	60.3*
CN1CCN(c2cc3c(c4c2[nH]c2ccccc24)C(=O)CC(C)(C)C3)CC1	56.5*	·	10.2	10.6	4.7	20.9	·
N/C(=N\OC(=O)c1ccc2ccccc2c1)c1ccccn1	69.6*	-0.9	-2.6	-99.7	-45.6	49.4*	110.8*
O=C(Nc1ccncc1)c1ccccc1F	51.3*	1.1	-3.0	26.1	3.8	31.4	·
O=C(CN1CCN(S(=O)(=O)c2ccc(F)cc2)CC1)Nc1ccnn1C1CCCC1	-0.3	·	5.5	-47.1	-9.0	·	·
CC1(C)CCN2CCC(C)(C)c3c(O)ccc1c32	91.5*	110.7*	10.4	-22.1	25.4	83.0*	40.4*
O=C(CCl)Nc1cccc(-c2cnc3ccccc3n2)c1	97.4*	-2.9	-20.3	-74.3	27.3	99.5*	55.1*
CC1CCC(C(C)C)C(OC(=O)COC(=O)c2cccn2C)C1 (centres undefined)	18.9	1.5	2.9	1.0	0.4	·	·
Cc1ccc(Nc2nc(-c3ccc(S(=O)(=O)N4CCOCC4)cc3)cs2)cc1Cl	62.7*	14.9	14.2	-96.2	13.8	12.8	·
Cc1ccc(-c2ccc(/C=N\NC(=O)c3cc4c(ccc5ccccc54)o3)o2)cc1[N+](=O)[O-]	94.0*	23.1	2.7	9.9	18.9	33.6	·
Cc1c(C(N)=O)sc2ncn(CC(=O)NCCc3ccccc3)c(=O)c12	-10.6	5.7	3.2	0.3	-0.1	·	·
O=C(Cc1ccccc1[N+](=O)[O-])NC1CC2CCC1C2 (centres undefined)	8.5	·	-4.0	4.9	-6.0	·	·
Cc1ccc(NC(=O)c2cccc3ccccc23)cc1	-17.2	2.6	-17.3	-69.6	-34.1	·	·
CCOc1ccc2nc(N(CCN(C)C)C(=O)c3ccc4c(c3)CCCC4)sc2c1	-0.6	3.1	23.4	-15.3	-15.9	·	·
CCOC(=O)C1=NNC(C(=O)c2ccccc2)C1c1ccc(Cl)cc1 (centres undefined)	3.2	-1.2	1.6	-9.4	7.0	·	·
CCOc1ccc(S(=O)(=O)N(CC)CC(=O)NCc2cccnc2)cc1	6.2	3.1	-7.6	-6.7	-15.5	·	·
Fc1ccc(Nc2cccc3nccnc23)cc1	19.1	-4.7	-7.9	-6.9	-19.0	·	·
O=C(c1ccc(C#CC2(O)CCCCC2)cc1)N1CCN(C(c2ccccc2)c2ccccc2)CC1	56.6*	12.0	-9.1	-38.6	-3.0	32.9	·
Cc1sc(NC(=O)c2ccco2)c(C(c2ccc(F)cc2)N2CCN(C)CC2)c1C (centres undefined)	53.5*	-5.2	10.4	-24.4	-8.7	36.0	73.7*
O=C(Nc1ccc(N2CCN(C(=O)c3ccccc3)CC2)c(Cl)c1)c1ccco1	12.0	10.6	-13.0	-0.5	13.4	·	·
N#CC(c1ccc(Cl)cc1)c1ccc2c(C(F)(F)F)cc(C(F)(F)F)nc2n1 (centres undefined)	99.3*	124.3*	92.3*	-7.9	4.6	95.5*	24.0
CC1=NN(c2ccc(C)c(C)c2)C(=O)/C1=C\C=C\c1ccc([N+](=O)[O-])o1	76.7*	83.7*	1.3	-42.1	2.3	57.1*	41.1*
Cc1ccc(Cn2c(CCNc3nc(-c4ccc(Cl)c([N+](=O)[O-])c4)cs3)nc3cc(Cl)c(Cl)cc32)cc1	92.9*	2.8	1.4	2.9	2.8	-3.6	·
Cc1cc(=O)oc2cc(NC(=O)COc3cccc(C(F)(F)F)c3)ccc12	69.2*	-2.7	-12.8	7.1	4.0	0.4	·
CC[C@@H](C)[C@H](CNC)NC[C@@H](Cc1cccc2ccccc12)NCCc1cccc(C(F)(F)F)c1	100.0*	13.5	14.1	9.1	25.2	99.5*	52.3*
